High-throughput results (PubChem)
This is a sample that favours compounds with a hit; in the whole collection about 4.8% have one here.
hgDAF12 agonist: H. glycines DAF-12 receptor agonists, primary screen, cell-based, luminescence, HEK293, GAL4 fusion, UAS-luciferase. Nuclear hormone receptor DAF-12 (Heterodera glycines), GAL4 fusion. HEK293 GAL4-hgDAF12 UAS-luciferase reporter, agonist luminescence; normalized to butyrate control. activation, % at 6.8 µM. 370,000 tested, 1.8% active;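 active = activation above a cutoff set at the mean of all screened compounds plus 3 SD, cut at about 10% in these data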;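 also: 0% = DMSO wells and 100% = sodium butyrate wells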
ssDAF12 agonist: S. stercoralis DAF-12 nuclear receptor activators, primary screen, cell-based, luminescence, HEK293, GRIP1 co-expression, lit1-tk-luc. activation, % at 6.8 µM. HEK293 ssDAF-12/GRIP1 lit1-tk-luc reporter; % of 3 µM dafachronic acid response. 370,000 tested, 1% active. Nuclear hormone receptor DAF-12 (Strongyloides stercoralis);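 active = activation above the mean over all tested compounds plus 3 SD, cut at about 0.9% in these data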;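 also: 0% = DMSO-only wells and 100% = 3 µM delta7-dafachronic acid wells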
SMARCA2 activ: SMARCA2 (BRM) function activators, primary screen, cell-based, luminescence, high throughput | MG213 cells, MMTV-luciferase reporter, dexamethasone, overnight | activation, % at 9.1 µM | 370,000 tested, 1% active | AID 652017, 2013; in the data active = activation above about 7.8%;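 also: 0% = vehicle wells and 100% = reference activator wells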
hcDAF-12 act: H. contortus DAF-12 nuclear receptor activators, primary screen, cell-based, luminescence, HEK293, lit1-tk-luc reporter; activation, % at 6.8 µM; HEK293 hcDAF-12 lit1-tk-luc reporter; 0% DMSO, 100% Δ7-dafachronic acid; 370,000 tested, 1.4% active; AID 652067, 2013;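 active = activation above the mean of all tested compounds plus 3 SD, cut at about 5.5% in these data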;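 also: 100% = response to 3 µM Δ7-dafachronic acid high control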
DAX1 inh-1: DAX1 (NR0B1) inhibitors on StAR promoter, primary screen, cell-based, luminescence, SF-1 (NR5A1), full-length DAX-1. AID 652010, 2013. 370,000 tested, 1.1% active. inhibition, % at 6.8 µM. HEK293T StAR-luciferase reporter, SF-1/DAX-1 repression relief;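 active = inhibition above the mean over all tested compounds plus 3 SD, cut at about 3.6% in these data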;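 also: 0% = DAX-1 cells with DMSO and 100% = cells lacking DAX-1 with DMSO; higher inhibition means more luminescence from relief of DAX-1 repression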
DAX1 inh-2: DAX1 (NR0B1) inhibitors, primary screen, cell-based, HEK293, Gal4-DAX1, luciferase luminescence; HEK293 Gal4-DAX1 luciferase reporter; inhibition, % at 6.75 µM; 340,000 tested, 0.99% active;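 active = inhibition above the mean over all tested compounds plus 3 SD, cut at about 4.2% in these data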;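 also: 0% = DAX1-transfected cells with DMSO and 100% = empty-vector control cells with DMSO; inhibition shows as a rise in luminescence from relieved DAX1 repression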
Target sequence (P51843 207-470 limits assumed): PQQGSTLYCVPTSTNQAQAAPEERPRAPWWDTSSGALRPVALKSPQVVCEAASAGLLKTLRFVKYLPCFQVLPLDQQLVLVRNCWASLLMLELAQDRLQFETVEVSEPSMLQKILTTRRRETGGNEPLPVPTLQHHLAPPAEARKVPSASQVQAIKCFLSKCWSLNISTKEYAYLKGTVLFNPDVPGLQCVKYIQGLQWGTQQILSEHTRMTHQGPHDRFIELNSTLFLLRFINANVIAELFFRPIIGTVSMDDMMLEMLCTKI
Active calls of the source: *; / = not tested or not shown.

SMILES | hgDAF12 agonist | ssDAF12 agonist | SMARCA2 activ | hcDAF-12 act | DAX1 inh-1 | DAX1 inh-2
CCOc1ccc(-n2c(SCc3nc4ccccc4[nH]3)nnc2-c2cccc(Cl)c2)cc1 | 0.6 | -1.6 | 0.4 | -2.1 | -1.1 | /
CCCn1nnc(NC(=O)c2cc(Br)ccc2OC)n1 | 1.0 | 1.1* | -2.0 | -0.8 | 0.1 | 0.7
Nc1ccccc1-c1nnc(-c2ccccc2N)n1N | 9.1 | 2.0* | -0.8 | 6.0* | 0.9 | 1.9
C=CCN(CC#CC1=CCCCC1)Cc1ccc(OC)cc1OC | 2.1 | -1.6 | -1.7 | -1.7 | -0.2 | /
Cc1cc(OCCCN2CCC(C(O)(c3ccccc3)c3ccccc3)CC2)ccc1Br | -0.4 | -1.2 | -5.5 | 0.1 | 0.5 | /
COC(=O)[C@]12C[C@H](CC(=O)NCCCN3CCCC3=O)C(=O)N(Cc3ccc4c(c3)OCO4)C1=C[C@H](COCc1ccccc1)O[C@@H]2C | 0.9 | -0.9 | 4.0 | 1.5 | 0.3 | /
Cc1ccc(NC(=O)c2ccc(CS(=O)(=O)Cc3ccccc3C)o2)cc1C | 0.6 | -0.8 | -3.9 | -1.7 | -2.5 | /
O=C(CCN1C(=O)C2C3C=CC(C3)C2C1=O)Nc1ccccn1 (stereo not drawn) | 2.7 | -1.3 | 7.8* | -1.5 | -0.8 | 0.4
CCOc1cc(C(=O)Nc2cccnc2)cc(OCC)c1OCC | 1.0 | 1.2* | 0.0 | 3.7 | -1.0 | 1.2
COc1cc(NC(=O)c2ccccc2)c(C)cc1NC(=O)CSc1nnc(-c2cnccn2)n1-c1ccc(C)cc1 | -3.2 | -1.2 | -4.1 | -1.3 | -1.9 | /
C=CCNc1nc(-c2cccs2)c(CC(=O)O)s1 | 1.6 | -0.8 | 2.2 | 1.8 | 1.0 | -0.8
CN1C(=O)c2ccccc2C(C(=O)O)C1c1cn(C)c2ccccc12 (stereo not drawn) | 0.1 | -0.7 | 0.3 | 5.9* | 0.1 | 0.2
O=C(NCCN1C(=O)S/C(=C\c2cccnc2)C1=O)C1CC(=O)N(Cc2ccco2)C1 (stereo not drawn) | 1.6 | 1.2* | 2.6 | 4.0 | -0.2 | 0.3
CCN(CC)CCN1C(=O)C(O)=C(C(C)=O)C1c1ccccc1[N+](=O)[O-] (stereo not drawn) | 1.5 | 1.4* | -0.2 | 6.3* | -0.3 | 1.3
C/C(=N\NC(=S)Nc1ccc(F)cc1)c1ccc2c(c1)OCCO2 | 4.3 | -0.5 | 1.8 | 4.5 | -0.6 | 1.6
CC1CC1C(=O)Nc1nc2ccc(S(C)(=O)=O)cc2s1 (stereo not drawn) | 0.7 | -1.4 | -1.9 | -0.7 | -0.3 | -1.8
CC(C)C(=O)NNc1nc2ccccc2s1 | 8.7 | -0.8 | 3.4 | 6.2* | 0.9 | -0.3
O=C(N/N=C/c1ccc(F)cc1)c1ccc(Br)cc1 | 2.3 | -1.6 | 5.5 | -2.0 | -0.2 | 1.2
Cc1cc(C)cc(NC(=O)CSc2nccn2Cc2ccco2)c1 | 0.0 | -1.0 | 3.8 | -1.5 | -1.6 | 0.4
CCCCCCSc1nsc(NC(=O)CC(C)C)n1 | 3.6 | -0.3 | 4.3 | 1.9 | 0.0 | 2.0
Cc1cccc(C)c1NC(=O)CNC(=O)c1cnccn1 | 0.8 | -1.2 | -1.9 | 0.1 | 0.5 | 0.8
O=Cc1ccc(OCc2ccccn2)cc1 | 11.1* | -1.0 | 0.8 | 1.2 | 0.2 | 1.0
CCCCn1c(N)c(N(CCOC)C(=O)CSc2ccccc2C)c(=O)[nH]c1=O | 3.2 | -0.2 | -0.6 | -0.5 | 0.0 | 5.3*
